# Data as given in article PMC4552634, “A New Set of Chemical Starting Points with Plasmodium falciparum Transmission-Blocking Potential for Antimalarial Drug Discovery” (PLoS ONE, 2015).
# Out of some 13,000 compounds screened, about 3,200 (25%) showed an effect of 50% or more. The list shows a part of the results.
# System: P. falciparum stage V gametocytes
# Design: BacTiter-Glo ATP luminescence viability of purified stage V gametocytes in 384-well plates, per cent inhibition versus DMSO
# Settings: 48 h, 5 µM; inhibitor
row,Structure (SMILES),% Inhibition [%]
1,CC1CCC(C[C@@H](C(=O)N[C@@H](CCC(=O)N2CCCCC2)C(=O)Nc2nccs2)[C@H](C(C)C)N(O)C=O)CC1 (stereo partly drawn) [TCMDC-138168],-16.64
2,COc1ccc(CCN(Cc2cccs2)C(=O)c2cc3sccc3n2C)cc1OC [TCMDC-123572],18.98
3,O=C(Nc1ccc(Cl)cc1)c1cc(Cl)cc2[nH]c(C(F)(F)F)nc12 [TCMDC-141586],55.63
4,CC(=O)Nc1nc(C(=O)Nc2cccc(-c3ccc(-c4nc5c(C)cccc5[nH]4)cc3)c2)cs1 [TCMDC-137123],80.9
5,CCN(CC)CCN(Cc1ccc(-c2ccc(C(F)(F)F)cc2)cc1)C(=O)Cn1c(CCc2ccccc2F)nc(=O)c2ccccc21 [TCMDC-141012],52.86
6,Cn1cnc2c(Nc3ccncc3)nc(-c3ccc(OC(F)(F)F)cc3)nc21 [TCMDC-141276],-18.84
7,O=C(NC1CCC(CN2CCC(c3c[nH]c4ccccc34)CC2)CC1)c1cn(Cc2ccccc2)c2ccccc12 (stereo not drawn) [TCMDC-139888],107.9
8,N#Cc1ccc2c(c1)CN(C1CCC(NC(=O)C3=Cc4cc(Cl)ccc4OC3)CC1)CCC2 (stereo not shown) [TCMDC-133501],-19.21
9,COc1ccc(CN=C(N)Nc2nc(-c3ccc(OCCCn4ccnc4)cc3)cs2)cc1 [TCMDC-138934],9.829
10,CCN1CCC(N(Cc2ccc(-c3ccc(C(F)(F)F)cc3)o2)C(=O)Cn2c(CCc3cccc(F)c3F)nc(=O)c3ccccc32)CC1 [TCMDC-141281],92.96
11,COc1cc(CC(C)NCC(O)c2cccc(C(F)(F)F)c2)ccc1OCc1ccccc1 (stereo not shown) [TCMDC-131479],14.56
12,COc1ccc2nccc(N3CCC(O)(CCNCc4ccc5c(n4)NC(=O)CO5)CC3)c2n1 [TCMDC-134564],-10.39
13,FC(F)(F)c1cccc(CNCC2CCN(Cc3ccc4c(c3)OCO4)CC2)c1 [TCMDC-141673],2.788
14,O=C(N[C@@H](CC1CCCCC1)C(=O)NCc1cccc(C(F)(F)F)c1)c1ccc(O)c(-c2ccc(Cl)c(Cl)c2)c1 [TCMDC-140836],10.47
15,Cc1ccc(CNC(=O)[C@H](Cc2ccccc2)Nc2cc(C)nc(NCC3CCCCC3)n2)cc1 [TCMDC-134932],-13.97
16,O=c1cc(NCCCNCc2cc3ccc(Br)cc3s2)[nH]c2ccccc12 [TCMDC-140332],-45.39
17,CN1CCN(c2ccnc3ccc(NC(=O)c4ccc(Cl)c(Cl)c4)cc23)CC1 [TCMDC-139350],4.304
18,CN(C)CCCNCc1ccc(-c2ccc(CNCCc3ccccc3)cc2)cc1 [TCMDC-141456],100.3
19,CC(C)CCN1CCC(Oc2ccc(NC(=O)c3ccc4ncccc4c3)cc2Cl)C1 (stereo not drawn) [TCMDC-133982],6.933
20,Cc1[nH]c2ccccc2c1C1=CCN(CCCCC2(C)C(=O)Nc3ccccc32)CC1 (stereo not shown) [TCMDC-140740],-83.27
21,Cc1cccc2nc(-c3ccc(-c4cccc(C(=O)NCCN5CCCC5)c4)s3)[nH]c12 [TCMDC-132317],13.21
22,CC(=O)Nc1nnc(SCc2c(C)cc(C(C)(C)C)cc2C)s1 [TCMDC-125446],0.04812
23,CCOc1cc(NC(=O)Nc2ccnc3ccccc23)cc(OC)c1 [TCMDC-139788],14.31

row,Structure (SMILES),% Inhibition [%]
1,COc1cc2c(cc1S(=O)(=O)c1ccc(NC(=O)c3ccc4ccccc4c3)cc1)CCN(C)CC2 [TCMDC-133792],8.081
2,Cc1nc(-c2ccc(-c3ccc(C(=O)Nc4ccc(I)c(OCCN5CCCC5)c4)cc3)c(C)c2)no1 [TCMDC-139109],57.83
3,Cc1ccc(CCC(C)NCC(O)c2cccc(Cl)c2)cc1 (stereo not drawn) [TCMDC-131436],13.72
4,Cc1cc(N2Cc3ccccc3C2)nc(Nc2ccc(S(=O)(=O)N3CCOCC3)cc2)n1 [TCMDC-134229],-25.67
5,CN1CCCC(CN2CCN(Cc3ccc(-c4ccc(-c5nc6ccccc6[nH]5)cc4)cc3)CC2)C1.O=C(O)C(F)(F)F (stereo not shown) [TCMDC-133903],95.28
6,CCC(CSC1CCCCC1)N(C)CCN(C)C(CC)CSC1CCCCC1 (stereo not shown) [TCMDC-131456],101.8
7,CC(O)c1cccc(-c2ccc(Nc3ccnc4cc(-c5nccs5)ccc34)cc2)c1 (stereo not shown) [TCMDC-138331],-54.01
8,COc1cccc(COCC(O)CN(CCc2ccccn2)C(=O)c2ccccc2F)c1 (stereo not drawn) [TCMDC-141311],5.48
9,CCN1CCN(c2cc(C)c3cc(NC(=O)c4cncc(Br)c4)ccc3n2)CC1 [TCMDC-125571],-6.09
10,Cc1cc(Nc2ccncc2)n2nc(C)c(-c3ccccc3Cl)c2n1 [TCMDC-124918],99.62
11,C1=C(c2c[nH]c3ccccc23)CCN(Cc2ccccc2)C1 [TCMDC-123457],-71.35
12,CCNC(=O)Nc1ccc(-c2cnc(N)c(-c3nc4ccc(OC)cc4[nH]3)c2)cc1 [TCMDC-135321],-14.13
13,COc1cc2nc(-c3ccccc3)nc(N3CCN(C(=O)c4ccco4)CC3)c2cc1OC [TCMDC-125059],-9.427
14,c1cc(CNCC2CCCO2)cc(-c2cccc(-c3nc4ccccc4[nH]3)c2)c1 (stereo not drawn) [TCMDC-133090],0.6072
15,CCN(CC)CCN(Cc1ccc(-c2ccc(C(F)(F)F)cc2)cc1)C(=O)Cn1c(CCc2ccc(F)cc2)nc(=O)c2ccccc21 [TCMDC-140943],79.23
16,CCCCSc1ccc2nc(-c3c[nH]c4ccc(C#N)cc34)cn2c1 [TCMDC-134704],-54.07
17,Cc1cc(=O)[nH]c(-n2nc(C)cc2NC(=O)C2(c3ccc(Cl)cc3)CCCC2)n1 [TCMDC-124943],43.65
18,COc1cc(Br)c(S(=O)(=O)n2cc(CN3CCC(N)CC3)c3cc(Cl)ccc32)cc1OC [TCMDC-136384],95.22
19,Cc1ccc(NC(=O)NC2CCN(CCCCCNC(=O)/C=C/c3ccc(Cl)c(Cl)c3)CC2)cc1 [TCMDC-135703],-0.844
20,O=C(c1cc(C(=O)Nc2ccc(F)cc2)c(=O)n(-c2ccc(F)cc2)c1)c1cc(Cl)ccc1O [TCMDC-123626],8.881
21,COc1ccc2nc3cc(Cl)ccc3c(Nc3ccc(C(=O)O)cc3)c2c1.Cl [TCMDC-138029],43.24
22,O=C(NCCCCN1CCC(c2ccc3c(c2OCCO)CCCC3)CC1)c1ccc2oc(-c3ccc(C(F)(F)F)cc3)cc2c1 [TCMDC-138771],113.6
23,CCN(CC)c1ccc2nc(N)nc(N)c2c1Cl [TCMDC-137857],-7.537

row,Structure (SMILES),% Inhibition [%]
1,FC(F)(F)c1cc(CNCCCNc2nc3ccncc3[nH]2)ccc1Cl [TCMDC-140508],-5.854
2,CC(C)(C)OC(=O)Nc1cccc(-c2csc(N=C(N)N)n2)c1 [TCMDC-139458],-7.948
3,CN(C)S(=O)(=O)n1ncc2c3c(N)nc(N)nc3ccc21 [TCMDC-131933],29.56
4,NC(N)=Nc1nc(-c2cccc(NC(=O)C(F)(F)F)c2)cs1 [TCMDC-137441],-3.219
5,CC(CNC(=O)[C@H]1CNCCN1C(=O)CCCc1ccccc1)c1ccccc1 (stereo partly shown) [TCMDC-141268],55.69
6,CC(=O)Oc1c(Cl)c(C)nc(C)c1-c1ccc(Oc2ccc(Cl)cc2)cc1 [TCMDC-137381],75.31
7,Cc1ccc(-n2c(Cc3cccc4ccccc34)nnc2SCCC#N)c(C)c1 [TCMDC-123560],-0.8399
8,COc1ccc(NC(=O)CSc2nc(-c3ccccc3Cl)ns2)cc1 [TCMDC-123543],61.96
9,Cc1csc(-c2nc(NCCc3c(C)noc3C)ncc2-c2ccsc2)n1 [TCMDC-125354],34.89
10,COc1ccc2nccc(N(C)CC3(O)CCN(CCc4ccc5c(c4)NC(=O)CS5)CC3)c2n1 [TCMDC-141472],49.29
11,Nc1c(Cl)cc(C(O)CNCCCCCOCCc2ccc3occc3c2)cc1Cl (stereo not drawn) [TCMDC-132085],27.47
12,O=c1cc(NCCCN(Cc2cc3c(Cl)cc(Cl)cc3[nH]2)Cc2cc3c(Cl)cc(Cl)cc3[nH]2)[nH]c2ccccc12 [TCMDC-139849],1.838
13,CC1(C)N=C(N)N=C(N)N1OCCCNC(=O)c1ccc(C(=O)NCCCON2C(N)=NC(N)=NC2(C)C)cc1 [TCMDC-131677],3.216
14,Cc1cc(NC(=O)c2ccc(-c3ccccc3)cc2)no1 [TCMDC-123478],45.67
15,CCN(CC)CCN(Cc1ccc(-c2ccc(C(F)(F)F)cc2)cc1)C(=O)c1ccc(-c2ccc(NC(=O)OC)cc2C)cc1 [TCMDC-141558],93.92
16,Cc1cnc(CN(Cc2ccc(-c3ccc(CNCCc4ccc(S(C)(=O)=O)cc4)cn3)cc2)C(=O)c2ccc([N+](=O)[O-])c(C)c2)cn1 [TCMDC-141520],64.44
17,O=C(O)CCSc1ncnc2nc[nH]c12 [TCMDC-125870],-3.326
18,N#Cc1cccc(CN2CCCN(Cc3cccc(C(=O)Nc4ccc(Cl)cc4)c3)CC2)c1 [TCMDC-135962],-1.409
19,Fc1ccccc1COc1ccc(Nc2ncnc3ccc(-c4nnc(C(F)(F)F)o4)cc23)cc1Cl [TCMDC-138161],24.13
20,N#Cc1ccc(N2CCN(Cc3ccc(-c4ccc(-c5nc6cc(C(F)(F)F)ccc6[nH]5)cc4)cc3)CC2)nc1.O=C(O)C(F)(F)F [TCMDC-133113],-14.21
21,CCN(CC)c1nc(N)c2c(N)nc3c(c2c1C#N)C(=O)CN3Cc1ccccc1 [TCMDC-125024],94.19
